# Measurements published in ChEMBL document CHEMBL3988442, “University of Dundee, Small-Polar-MMV Screening Library” (2021).
# Among all 48,000 compounds or so, about 13,000 (27%) showed an effect of 50% or more. The list shows a part of the results.
# System: Wolbachia pipientis
# Assay: Anti-Wolbachia Cell-Based Screen
# Type: functional
# Parameters: scale not given: in the data most compounds retested in dose-response had high values
# Details: 5 µM
row,SMILES,Percent Effect
1,Cc1nn(C)c(C)c1C(C)NC(=O)c1cc(CN2CCC(O)CC2)on1 (centres undefined),-4.084%
2,Cc1c(F)cccc1S(=O)(=O)NC(C)(C)CN.Cl,-6.464%
3,Cc1ccsc1C(=O)N1CCC2(CC(N(C)c3ccncn3)C2)C1 (centres undefined),125%
4,Cc1c(C(C)NCc2cnn(C)c2)cnn1-c1ccccc1 (centres undefined),2.501%
5,Cc1ncsc1C(=O)OCCN1CCCCCC1=O,115.8%
6,Cc1cccc(NS(=O)(=O)c2cc(C(=O)O)oc2C)c1,-4.62%
7,CS(=O)(=O)N1CCOCC12CCN(Cc1ccoc1)CC2,122%
8,CCNC(=O)N1CCC(NC(=O)NCCc2cc(F)cc(F)c2)C1 (centres undefined),-1.465%
9,O=C(c1ccsc1)N1CCc2c(CNc3nccs3)n[nH]c2C1,-7.215%
10,CC(=O)Nc1ccc([C@@H](O)[C@H]2COCC(=O)N2CC(C)C)cc1,-7.535%
11,CNCC(=O)N1CCCC(c2ccnc(Nc3cnccn3)n2)C1 (centres undefined),90.62%
12,CCn1nnnc1-c1cccc(NC(=O)CCOC(C)C)c1,1.671%
13,CCc1csc(CCNC(=O)CC2CCN(C(C)C)CC2)n1,8.427%
14,Cc1nn(Cc2ccc(C(=O)NCCCN3CCOCC3)o2)c(C)c1Cl,123.2%
15,Fc1ccc(CN2CCC3(CCCN(c4nncs4)C3)C2)cc1.O=C(O)C(F)(F)F (centres undefined),5.699%
16,Cc1noc(C)c1C(=O)NCC(C)N(C)C (centres undefined),-3.203%
17,CCc1ocnc1C(=O)N1CCN(c2nncc3ccccc23)CC1,-2.931%
18,CCc1nc(C)sc1CNC1CCN(Cc2ccccc2)C1 (centres undefined),-80.76%
19,COc1cccc(SCC(=O)N2CCC(N3CCCC3=O)CC2)c1,-9.437%
20,NC(=O)C1CCCCN1C(=O)c1ccc(Br)s1 (centres undefined),11.69%
21,O=C(c1cc(F)cc(F)c1)N1CCC2(CC1)CC2,32.79%
22,O=C(O)CCCN1C[C@@H](c2ccccc2F)[C@@]2(CCCCC(=O)N2)C1,110%
23,CC(C)c1nnsc1CN1CCc2[nH]nc(-c3ccc(F)c(F)c3)c2C1,-14.43%
24,CC(=O)c1ccc(C(=O)NCC2Cc3ccccc3O2)s1 (centres undefined),-26.22%
25,CCCc1noc(CNc2cc(C[S+](C)[O-])ccc2Cl)n1 (centres undefined),-7.446%
26,COc1ccc(C(=O)N2CCCCC2Cn2cccn2)c(F)c1 (centres undefined),4.231%
27,CC(C)c1noc(CNc2ccccc2CC(=O)N(C)C)n1,6.812%

row,SMILES,Percent Effect
1,Cc1cc(C(=O)N2CCc3nc(N4CCOCC4)nc(C)c3C2)c(C)o1.O=CO,94.45%
2,Cc1occc1C(=O)N1CCO[C@H]2[C@H](Oc3cccnc3)CC[C@@H]21.O=C(O)C(F)(F)F,-18.12%
3,CCC1=N[C@@]2(CC[C@@H]3CN(S(=O)(=O)CC(C)C)C[C@@H]32)C(=O)N1C,-2.639%
4,CN(C)CC1(O)CCN(S(=O)(=O)c2ccc(Cl)cc2)C1 (centres undefined),106.4%
5,CCN(CC)CCNc1ncc(-c2cc(C)no2)c(-c2ccoc2C)n1,-6.629%
6,O=S(=O)(c1cc(F)cc(F)c1)N1CCC(Oc2ccc(Cl)cn2)CC1,14.51%
7,Cc1cccc2[nH]c(-c3cn(C4CCNCC4)nn3)nc12,-0.8234%
8,CNC(=O)c1ccc(C2CN(C(=O)c3cncs3)CCO2)nc1 (centres undefined),-5.383%
9,O=S(=O)(NC1CCCN(c2ncccn2)C1)N1CCCCCC1 (centres undefined),-17.91%
10,O=C1NC2(CCN(Cc3cccnc3)CC2)CC1c1ccncc1 (centres undefined),-17.77%
11,Cc1cc(C(=O)NCc2ccc(N3CCCC(C(N)=O)C3)cc2)no1 (centres undefined),-5.438%
12,CCOCCNS(=O)(=O)c1cc(C)c2nc(O)cc(C)c2c1,93.93%
13,Cc1cc2c(=O)n3c(nc2s1)CCN(Cc1cnc(C(C)C)nc1)CC3,-3.495%
14,CS(=O)(=O)N1CCC2(CC1)c1ccccc1[C@@H](N1CCSCC1)[C@@H]2O,-3.022%
15,CC(C)C1CN(C(=O)c2ccc(C(N)=O)cc2)CCS1 (centres undefined),0.1325%
16,Cc1nn(C)cc1-c1nn2c(C(F)(F)F)nnc2s1,115.5%
17,COc1cccc(CN(C)C(C)c2nccs2)c1OCCn1ccnc1 (centres undefined),-3.505%
18,Cn1cccc1C(=O)N1CCCN(CCCc2ccccc2)CC1,5.768%
19,CC(C)NS(=O)(=O)c1cc(C(=O)O)cc(-c2ccc(CN(C)C)cc2)c1,-14.22%
20,Cc1occc1C(=O)NC1CCN(C(=O)Nc2cccnc2)CC1,26.57%
21,Cc1nc(C2CCCN(C(=O)CN3CCCNC3=O)C2)sc1C (centres undefined),6.53%
22,O=C(CCc1nnc2ccccn2c1=O)NCc1cccnc1,121.1%
23,COc1cc(NC(=O)N(C)Cc2ccc(Br)o2)ncn1,1.624%
24,COc1ccc(C[C@H]2CN(C3CCOCC3)CC[C@H]2OCC2CC2)cc1.O=C(O)C(F)(F)F,-41.15%
25,c1cc(CNCC2CNc3ccnn3C2)cc(N2CCOCC2)n1 (centres undefined),104.3%
26,CN(C)C(=O)CN1C[C@@H]2CC[C@H](C1)N(Cc1cc(F)ccc1F)C2,15.49%
27,CCN1CC(COc2ccc(OC)cc2)Oc2ccncc2S1(=O)=O (centres undefined),109.7%
